Positions count from the first letter of the chain named.
How the values were obtained:
Assay in all cases: PBM; 200 nM protein, PBS
Conditions in all cases: dsDNA, one strand shown
[1] = target: HOXC9 (Homo sapiens, UniProt P31274 178-260, K195R)
[2] = target: HOXC9 (Homo sapiens, UniProt P31274 178-260)
[3] = target: HOXC9 (Homo sapiens, UniProt P31274 178-260, R193K)
[4] = target: HOXC9 (Homo sapiens, UniProt P31274 178-260, R222W)
[5] = target: T1, VENTX (Homo sapiens, UniProt O95231 78-163)
T1 sequence: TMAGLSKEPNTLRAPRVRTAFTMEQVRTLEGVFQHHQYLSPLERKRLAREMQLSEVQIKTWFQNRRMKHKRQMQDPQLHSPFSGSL

[6] = target: ALX4 (Homo sapiens, UniProt Q9H161 200-286)
[7] = target: HOXA7 (Homo sapiens, UniProt P31268 116-202)
[8] = target: NKX3-2 (Homo sapiens, UniProt P78367 192-278, P234S)
[9] = target: NKX3-2 (Homo sapiens, UniProt P78367 192-278)
[10] = target: T2, VENTX (Homo sapiens, UniProt O95231 78-163, Y115F)
T2 sequence: T1 sequence with Y38F

[11] = target: HOXC10 (Homo sapiens, UniProt Q9NYD6 254-340)
[12] = target: HOXA2 (Homo sapiens, UniProt O43364 129-215, R185T)
[13] = target: HOXA2 (Homo sapiens, UniProt O43364 129-215, R185K)
[14] = target: HOXC10 (Homo sapiens, UniProt Q9NYD6 254-340, K271E)
[15] = target: HOXA2 (Homo sapiens, UniProt O43364 129-215, Y150S)
[16] = target: HOXA7 (Homo sapiens, UniProt P31268 116-202, W177C)
[17] = target: HOXA2 (Homo sapiens, UniProt O43364 129-215)
[18] = target: MSX2 (Homo sapiens, UniProt P35548 130-214, R199I)
[19] = target: MSX2 (Homo sapiens, UniProt P35548 130-214)
[20] = target: MSX2 (Homo sapiens, UniProt P35548 130-214, F161Y)
[21] = target: T3, PAX4 (Homo sapiens, UniProt O43316 9-242, R200K)
T3 sequence: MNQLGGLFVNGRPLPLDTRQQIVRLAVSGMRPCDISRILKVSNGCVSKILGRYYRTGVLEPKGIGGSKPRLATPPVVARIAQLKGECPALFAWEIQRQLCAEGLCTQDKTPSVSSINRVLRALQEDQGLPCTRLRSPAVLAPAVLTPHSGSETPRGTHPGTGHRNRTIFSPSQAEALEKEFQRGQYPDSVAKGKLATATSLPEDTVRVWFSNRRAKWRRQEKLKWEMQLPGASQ

[22] = target: T4, PAX4 (Homo sapiens, UniProt O43316 9-242)
T4 sequence: T3 sequence with K192R

[23] = target: T5, PAX4 (Homo sapiens, UniProt O43316 9-242, R200Q)
T5 sequence: T3 sequence with K192Q

[24] = target: T6, PAX4 (Homo sapiens, UniProt O43316 9-242, F177V)
T6 sequence: T3 sequence with F169V, K192R

[25] = target: T7, PAX4 (Homo sapiens, UniProt O43316 9-242, F177Y)
T7 sequence: T3 sequence with F169Y, K192R

[26] = target: T8, PAX4 (Homo sapiens, UniProt O43316 9-242, R227W)
T8 sequence: T3 sequence with K192R, R219W

[27] = target: PITX2 (Homo sapiens, UniProt Q99697 72-157)
[28] = target: ALX4 (Homo sapiens, UniProt Q9H161 200-286, Q225E)
[29] = target: HOXD13 (Homo sapiens, UniProt P35453 263-343, T313R)
[30] = target: HOXD13 (Homo sapiens, UniProt P35453 263-343)
[31] = target: HOXD13 (Homo sapiens, UniProt P35453 263-343, T313A)
[32] = target: ALX1 (Homo sapiens, UniProt Q15699 118-204, L144V)
[33] = target: ALX1 (Homo sapiens, UniProt Q15699 118-204, L144R)
[34] = target: ALX1 (Homo sapiens, UniProt Q15699 118-204)
[35] = target: T9, NKX2-6 (Homo sapiens, UniProt A6NCS4 118-204)
T9 sequence: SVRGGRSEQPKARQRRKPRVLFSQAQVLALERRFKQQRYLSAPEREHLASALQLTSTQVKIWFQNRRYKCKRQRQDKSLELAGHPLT

[36] = target: T10, NKX2-6 (Homo sapiens, UniProt A6NCS4 118-204, F151L)
T10 sequence: T9 sequence with F34L

Sequence of HOXA7 (Homo sapiens, UniProt P31268 116-202) (P31268 116-202): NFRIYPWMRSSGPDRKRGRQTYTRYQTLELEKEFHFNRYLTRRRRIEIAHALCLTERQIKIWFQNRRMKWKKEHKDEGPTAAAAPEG
Sequence of HOXC9 (Homo sapiens, UniProt P31274 178-260, K195R) (P31274 178-260 K195R): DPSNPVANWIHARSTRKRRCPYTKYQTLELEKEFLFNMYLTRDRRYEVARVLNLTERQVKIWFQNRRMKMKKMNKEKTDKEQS
Sequence of HOXC9 (Homo sapiens, UniProt P31274 178-260, R222W) (P31274 178-260 R222W): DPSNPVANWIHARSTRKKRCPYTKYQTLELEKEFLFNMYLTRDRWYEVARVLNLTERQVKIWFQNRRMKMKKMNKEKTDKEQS
Sequence of HOXC9 (Homo sapiens, UniProt P31274 178-260, R193K) (P31274 178-260 R193K): as the sequence (P31274 178-260 R222W) above, with R16K, W45R counted along it
Sequence of HOXA7 (Homo sapiens, UniProt P31268 116-202, W177C) (P31268 116-202 W177C): as the sequence (P31268 116-202) above, with W62C counted along it
Sequence of HOXA2 (Homo sapiens, UniProt O43364 129-215, R185T) (O43364 129-215 R185T): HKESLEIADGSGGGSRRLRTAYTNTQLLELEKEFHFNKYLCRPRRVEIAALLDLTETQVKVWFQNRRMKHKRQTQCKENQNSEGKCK
Sequence of HOXA2 (Homo sapiens, UniProt O43364 129-215, Y150S) (O43364 129-215 Y150S): as the sequence (O43364 129-215 R185T) above, with Y22S, T57R counted along it
Sequence of HOXA2 (Homo sapiens, UniProt O43364 129-215) (O43364 129-215): as the sequence (O43364 129-215 R185T) above, with T57R counted along it
Sequence of HOXA2 (Homo sapiens, UniProt O43364 129-215, R185K) (O43364 129-215 R185K): as the sequence (O43364 129-215 R185T) above, with T57K counted along it
Sequence of HOXC9 (Homo sapiens, UniProt P31274 178-260) (P31274 178-260): as the sequence (P31274 178-260 R222W) above, with W45R counted along it
Sequence of ALX1 (Homo sapiens, UniProt Q15699 118-204, L144V) (Q15699 118-204 L144V): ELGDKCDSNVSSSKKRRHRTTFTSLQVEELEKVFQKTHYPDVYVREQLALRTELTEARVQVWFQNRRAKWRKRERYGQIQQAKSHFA
Sequence of ALX1 (Homo sapiens, UniProt Q15699 118-204) (Q15699 118-204): as the sequence (Q15699 118-204 L144V) above, with V27L counted along it
Sequence of HOXD13 (Homo sapiens, UniProt P35453 263-343) (P35453 263-343): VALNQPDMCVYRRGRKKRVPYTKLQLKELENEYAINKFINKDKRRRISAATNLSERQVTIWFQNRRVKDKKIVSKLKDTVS
Sequence of HOXD13 (Homo sapiens, UniProt P35453 263-343, T313R) (P35453 263-343 T313R): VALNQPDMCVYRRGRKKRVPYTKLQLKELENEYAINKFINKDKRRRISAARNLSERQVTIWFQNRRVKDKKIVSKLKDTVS
Sequence of ALX1 (Homo sapiens, UniProt Q15699 118-204, L144R) (Q15699 118-204 L144R): as the sequence (Q15699 118-204 L144V) above, with V27R counted along it
Sequence of ALX4 (Homo sapiens, UniProt Q9H161 200-286) (Q9H161 200-286): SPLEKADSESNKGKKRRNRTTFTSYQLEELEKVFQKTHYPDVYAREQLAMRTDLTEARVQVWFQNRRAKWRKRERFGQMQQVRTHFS
Sequence of MSX2 (Homo sapiens, UniProt P35548 130-214, F161Y) (P35548 130-214 F161Y): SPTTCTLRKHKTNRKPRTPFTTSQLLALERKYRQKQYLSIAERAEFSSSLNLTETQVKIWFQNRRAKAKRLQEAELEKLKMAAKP
Sequence of NKX3-2 (Homo sapiens, UniProt P78367 192-278) (P78367 192-278): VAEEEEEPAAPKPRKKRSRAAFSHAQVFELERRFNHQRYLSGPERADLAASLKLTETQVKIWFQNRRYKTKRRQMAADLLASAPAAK
Sequence of HOXC10 (Homo sapiens, UniProt Q9NYD6 254-340, K271E) (Q9NYD6 254-340 K271E): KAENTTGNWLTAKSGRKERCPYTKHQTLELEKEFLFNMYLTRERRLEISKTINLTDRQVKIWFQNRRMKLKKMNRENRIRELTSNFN
Sequence of HOXD13 (Homo sapiens, UniProt P35453 263-343, T313A) (P35453 263-343 T313A): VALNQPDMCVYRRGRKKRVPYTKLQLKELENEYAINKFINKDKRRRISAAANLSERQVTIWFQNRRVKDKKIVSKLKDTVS
Sequence of ALX4 (Homo sapiens, UniProt Q9H161 200-286, Q225E) (Q9H161 200-286 Q225E): as the sequence (Q9H161 200-286) above, with Q26E counted along it
Sequence of MSX2 (Homo sapiens, UniProt P35548 130-214, R199I) (P35548 130-214 R199I): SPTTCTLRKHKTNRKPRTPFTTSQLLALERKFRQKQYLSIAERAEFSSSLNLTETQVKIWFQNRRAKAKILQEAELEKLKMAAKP
Sequence of NKX3-2 (Homo sapiens, UniProt P78367 192-278, P234S) (P78367 192-278 P234S): as the sequence (P78367 192-278) above, with P43S counted along it
Sequence of HOXC10 (Homo sapiens, UniProt Q9NYD6 254-340) (Q9NYD6 254-340): as the sequence (Q9NYD6 254-340 K271E) above, with E18K counted along it
Sequence of MSX2 (Homo sapiens, UniProt P35548 130-214) (P35548 130-214): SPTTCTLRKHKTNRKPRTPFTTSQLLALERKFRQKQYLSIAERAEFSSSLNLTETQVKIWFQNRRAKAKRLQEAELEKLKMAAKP

AGGGGGTG
binding signal [1]: 9.33 upbm affinity estimate (log intensity, higher = more binding, comparable within an allelic series) | binding signal [2]: 9.51 upbm affinity estimate (log intensity, higher = more binding, comparable within an allelic series) | binding signal [3]: 9.39 upbm affinity estimate (log intensity, higher = more binding, comparable within an allelic series) | binding signal [4]: 9.42 upbm affinity estimate (log intensity, higher = more binding, comparable within an allelic series)

AATAACCG
binding signal [5]: 10.1 upbm affinity estimate (log intensity, higher = more binding, comparable within an allelic series)

CTAACGCA
binding signal [5]: 9.98 upbm affinity estimate (log intensity, higher = more binding, comparable within an allelic series) | binding signal [6]: 9.64 upbm affinity estimate (log intensity, higher = more binding, comparable within an allelic series)

ACTAAGCG
binding signal [5]: 10.2 upbm affinity estimate (log intensity, higher = more binding, comparable within an allelic series)

ATTTAGAC
binding signal [7]: 9.49 upbm affinity estimate (log intensity, higher = more binding, comparable within an allelic series)

ATCACCAT
binding signal [5]: 10.3 upbm affinity estimate (log intensity, higher = more binding, comparable within an allelic series)

CACGTTTA
binding signal [5]: 10.1 upbm affinity estimate (log intensity, higher = more binding, comparable within an allelic series)

CCGGTACC
binding signal [1]: 9.7 upbm affinity estimate (log intensity, higher = more binding, comparable within an allelic series) | binding signal [2]: 9.7 upbm affinity estimate (log intensity, higher = more binding, comparable within an allelic series) | binding signal [3]: 9.72 upbm affinity estimate (log intensity, higher = more binding, comparable within an allelic series) | binding signal [4]: 9.71 upbm affinity estimate (log intensity, higher = more binding, comparable within an allelic series) | binding signal [8]: 10.5 upbm affinity estimate (log intensity, higher = more binding, comparable within an allelic series) | binding signal [9]: 10.6 upbm affinity estimate (log intensity, higher = more binding, comparable within an allelic series)

AATTGGAC
binding signal [5]: 10.1 upbm affinity estimate (log intensity, higher = more binding, comparable within an allelic series) | binding signal [10]: 9.62 upbm affinity estimate (log intensity, higher = more binding, comparable within an allelic series)

ATAATAAC
binding signal [1]: 12 upbm affinity estimate (log intensity, higher = more binding, comparable within an allelic series) | binding signal [2]: 12 upbm affinity estimate (log intensity, higher = more binding, comparable within an allelic series) | binding signal [3]: 12 upbm affinity estimate (log intensity, higher = more binding, comparable within an allelic series) | binding signal [4]: 10.7 upbm affinity estimate (log intensity, higher = more binding, comparable within an allelic series)

CACCGGTC
binding signal [7]: 8.56 upbm affinity estimate (log intensity, higher = more binding, comparable within an allelic series) | binding signal [11]: 10 upbm affinity estimate (log intensity, higher = more binding, comparable within an allelic series) | binding signal [12]: 7.38 upbm affinity estimate (log intensity, higher = more binding, comparable within an allelic series) | binding signal [13]: 10.4 upbm affinity estimate (log intensity, higher = more binding, comparable within an allelic series) | binding signal [14]: 9.92 upbm affinity estimate (log intensity, higher = more binding, comparable within an allelic series) | binding signal [15]: 10.3 upbm affinity estimate (log intensity, higher = more binding, comparable within an allelic series) | binding signal [16]: 8.34 upbm affinity estimate (log intensity, higher = more binding, comparable within an allelic series) | binding signal [17]: 7.28 upbm affinity estimate (log intensity, higher = more binding, comparable within an allelic series)

ATATTAGA
binding signal [7]: 9.95 upbm affinity estimate (log intensity, higher = more binding, comparable within an allelic series) | binding signal [18]: 11.1 upbm affinity estimate (log intensity, higher = more binding, comparable within an allelic series) | binding signal [19]: 11.8 upbm affinity estimate (log intensity, higher = more binding, comparable within an allelic series) | binding signal [20]: 11.5 upbm affinity estimate (log intensity, higher = more binding, comparable within an allelic series) | binding signal [16]: 8.88 upbm affinity estimate (log intensity, higher = more binding, comparable within an allelic series)

CCTGTGTC
binding signal [7]: 8.55 upbm affinity estimate (log intensity, higher = more binding, comparable within an allelic series) | binding signal [16]: 8.53 upbm affinity estimate (log intensity, higher = more binding, comparable within an allelic series)

CGTTGCTC
binding signal [7]: 8.49 upbm affinity estimate (log intensity, higher = more binding, comparable within an allelic series) | binding signal [21]: 9.58 upbm affinity estimate (log intensity, higher = more binding, comparable within an allelic series) | binding signal [22]: 9.38 upbm affinity estimate (log intensity, higher = more binding, comparable within an allelic series) | binding signal [23]: 9.57 upbm affinity estimate (log intensity, higher = more binding, comparable within an allelic series) | binding signal [24]: 9.52 upbm affinity estimate (log intensity, higher = more binding, comparable within an allelic series) | binding signal [25]: 9.55 upbm affinity estimate (log intensity, higher = more binding, comparable within an allelic series) | binding signal [26]: 9.55 upbm affinity estimate (log intensity, higher = more binding, comparable within an allelic series) | binding signal [16]: 8.47 upbm affinity estimate (log intensity, higher = more binding, comparable within an allelic series)

AGGGCATG
binding signal [7]: 8.51 upbm affinity estimate (log intensity, higher = more binding, comparable within an allelic series) | binding signal [27]: 7.96 upbm affinity estimate (log intensity, higher = more binding, comparable within an allelic series) | binding signal [16]: 8.49 upbm affinity estimate (log intensity, higher = more binding, comparable within an allelic series)

CGCTGAAG
binding signal [7]: 8.52 upbm affinity estimate (log intensity, higher = more binding, comparable within an allelic series) | binding signal [16]: 8.44 upbm affinity estimate (log intensity, higher = more binding, comparable within an allelic series)

GAATATAA
binding signal [7]: 9.85 upbm affinity estimate (log intensity, higher = more binding, comparable within an allelic series) | binding signal [6]: 10.8 upbm affinity estimate (log intensity, higher = more binding, comparable within an allelic series) | binding signal [28]: 9.99 upbm affinity estimate (log intensity, higher = more binding, comparable within an allelic series) | binding signal [16]: 8.92 upbm affinity estimate (log intensity, higher = more binding, comparable within an allelic series)

TATAAAAA
binding signal [7]: 9.87 upbm affinity estimate (log intensity, higher = more binding, comparable within an allelic series) | binding signal [29]: 10.9 upbm affinity estimate (log intensity, higher = more binding, comparable within an allelic series) | binding signal [30]: 11.8 upbm affinity estimate (log intensity, higher = more binding, comparable within an allelic series) | binding signal [31]: 11.6 upbm affinity estimate (log intensity, higher = more binding, comparable within an allelic series) | binding signal [4]: 11.1 upbm affinity estimate (log intensity, higher = more binding, comparable within an allelic series) | binding signal [16]: 8.84 upbm affinity estimate (log intensity, higher = more binding, comparable within an allelic series)

AATAACAT
binding signal [7]: 10.1 upbm affinity estimate (log intensity, higher = more binding, comparable within an allelic series) | binding signal [12]: 9.56 upbm affinity estimate (log intensity, higher = more binding, comparable within an allelic series) | binding signal [13]: 11.6 upbm affinity estimate (log intensity, higher = more binding, comparable within an allelic series) | binding signal [15]: 10.9 upbm affinity estimate (log intensity, higher = more binding, comparable within an allelic series) | binding signal [16]: 8.98 upbm affinity estimate (log intensity, higher = more binding, comparable within an allelic series) | binding signal [17]: 9.63 upbm affinity estimate (log intensity, higher = more binding, comparable within an allelic series)

GGGTACCC
binding signal [7]: 8.53 upbm affinity estimate (log intensity, higher = more binding, comparable within an allelic series) | binding signal [16]: 8.44 upbm affinity estimate (log intensity, higher = more binding, comparable within an allelic series)

CGTCGCCC
binding signal [7]: 8.61 upbm affinity estimate (log intensity, higher = more binding, comparable within an allelic series) | binding signal [32]: 6.4 upbm affinity estimate (log intensity, higher = more binding, comparable within an allelic series) | binding signal [33]: 6.34 upbm affinity estimate (log intensity, higher = more binding, comparable within an allelic series) | binding signal [16]: 8.42 upbm affinity estimate (log intensity, higher = more binding, comparable within an allelic series) | binding signal [34]: 6.57 upbm affinity estimate (log intensity, higher = more binding, comparable within an allelic series)

GCTATAAC
binding signal [7]: 9.4 upbm affinity estimate (log intensity, higher = more binding, comparable within an allelic series) | binding signal [32]: 8.22 upbm affinity estimate (log intensity, higher = more binding, comparable within an allelic series) | binding signal [33]: 8.11 upbm affinity estimate (log intensity, higher = more binding, comparable within an allelic series) | binding signal [16]: 8.68 upbm affinity estimate (log intensity, higher = more binding, comparable within an allelic series) | binding signal [34]: 8.21 upbm affinity estimate (log intensity, higher = more binding, comparable within an allelic series)

TAGTTTAA
binding signal [7]: 9.76 upbm affinity estimate (log intensity, higher = more binding, comparable within an allelic series) | binding signal [16]: 8.8 upbm affinity estimate (log intensity, higher = more binding, comparable within an allelic series)

ATTACCAC
binding signal [7]: 10.4 upbm affinity estimate (log intensity, higher = more binding, comparable within an allelic series) | binding signal [29]: 10.1 upbm affinity estimate (log intensity, higher = more binding, comparable within an allelic series) | binding signal [30]: 10.7 upbm affinity estimate (log intensity, higher = more binding, comparable within an allelic series) | binding signal [16]: 8.73 upbm affinity estimate (log intensity, higher = more binding, comparable within an allelic series)

CCGGGGGC
binding signal [7]: 8.67 upbm affinity estimate (log intensity, higher = more binding, comparable within an allelic series) | binding signal [35]: 9.19 upbm affinity estimate (log intensity, higher = more binding, comparable within an allelic series) | binding signal [36]: 8.93 upbm affinity estimate (log intensity, higher = more binding, comparable within an allelic series) | binding signal [16]: 8.26 upbm affinity estimate (log intensity, higher = more binding, comparable within an allelic series)

GCAGGTCC
binding signal [7]: 8.46 upbm affinity estimate (log intensity, higher = more binding, comparable within an allelic series) | binding signal [16]: 8.46 upbm affinity estimate (log intensity, higher = more binding, comparable within an allelic series)

GACGCTGC
binding signal [7]: 8.24 upbm affinity estimate (log intensity, higher = more binding, comparable within an allelic series) | binding signal [12]: 6.99 upbm affinity estimate (log intensity, higher = more binding, comparable within an allelic series) | binding signal [13]: 10.4 upbm affinity estimate (log intensity, higher = more binding, comparable within an allelic series) | binding signal [15]: 10.4 upbm affinity estimate (log intensity, higher = more binding, comparable within an allelic series) | binding signal [16]: 8.35 upbm affinity estimate (log intensity, higher = more binding, comparable within an allelic series) | binding signal [17]: 7.11 upbm affinity estimate (log intensity, higher = more binding, comparable within an allelic series)
